About 79,000 compounds went through this panel and 15% of them were active in at least one assay; those are over-represented in the sample as a whole. Values without a mark were called inactive. Active and inactive are the calls of the source. Rule as the data show it: active = growth inhibition above about 70%; inactive = the rest. Where a SMILES comes first, the peptide text is derived from it. The star is where a group is joined. Boc = CC(C)(C)OC(=O)*; NHNH2 = NN*
Experiments:
[1] = NCI Yeast Anticancer Drug Screen. Data for the rad50 strain (AID 155);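 also: 0% = growth of vehicle-only cultures of the same strain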; conditions: S. cerevisiae rad50 strain growth inhibition; at 50.0 µM; hits give high values
Procedure, shortened: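 Readout: growth inhibition relative to vehicle-treated cultures. Compound exposure was carried out in a genetically defined yeast strain deficient in DNA damage repair.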

[2] = NCI Yeast Anticancer Drug Screen. Data for the mec2-1 strain (AID 157); conditions: S. cerevisiae mec2-1 strain, at 50.0 µM, hits give high values
Procedure, shortened: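 Vehicle-treated cultures served as reference for growth inhibition of compound-exposed mec2-1 yeast.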

[3] = NCI Yeast Anticancer Drug Screen. Data for the sgs1 mgt1 strain (AID 161);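 also: 0% = growth of cultures given vehicle only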; conditions: S. cerevisiae sgs1 mgt1 strain, at 50.0 µM, hits give high values
Procedure, shortened: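 Test agents were incubated with a DNA-repair-mutant yeast strain. Growth was then read and compared against vehicle-treated controls.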

[4] = NCI Yeast Anticancer Drug Screen. Data for the cln2 rad14 strain (AID 165);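 also: 0% = growth equal to vehicle treated cultures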; conditions: S. cerevisiae cln2 rad14 strain, at 50.0 µM, hits give high values
Procedure, shortened: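 Each compound was tested on cln2 rad14 yeast. Inhibition of growth was calculated against vehicle-exposed controls.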

[5] = NCI Yeast Anticancer Drug Screen. Data for the bub3 strain (AID 167); conditions: S. cerevisiae bub3 mutant strain, at 50.0 µM, hits give high values
Procedure, shortened: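 Readout: yeast growth inhibition, expressed relative to vehicle-only wells. The test organism is a mutant strain from a panel with lesions in DNA repair or checkpoint genes.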

[6] = NCI Yeast Anticancer Drug Screen. Data for the mlh1 rad18 strain (AID 175); conditions: S. cerevisiae mlh1 rad18 strain growth inhibition; at 50.0 µM; hits give high values
Procedure, shortened: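 Vehicle-treated cultures served as the reference for growth inhibition in a yeast strain carrying DNA damage repair alterations exposed to each compound.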

Row | Structure (SMILES) | growth inhibition [1] | growth inhibition [2] | growth inhibition [3] | growth inhibition [4] | growth inhibition [5] [%] | growth inhibition [6]
1 | CC(=O)Nc1cccc2c(OC(C)=O)cccc12 | 15.1% | -20.9% | -19.7% | -50% | 7.6 | -4.1%
2 | OC(Cc1ccccc1)c1ccccc1 (stereo unspecified) | -21.9% | -19.8% | -24.8% | 16.2% | -5.15 | 1.5%
3 | Cc1cccc(-c2nc(N)nc(N)n2)c1 | 11.8% | -9.45% | -1.05% | 18.6% | 7 | 22.4%
4 | CCC(C)C(NC(=O)C(Cc1c[nH]c2ccccc12)NC(=O)OC(C)(C)C)C(=O)NN (stereo not drawn) (Boc-Trp-Ile-NHNH2; configuration not given here) | 24.8% | 3.7% | 8.5% | 15.4% | -4.35 | 15.6%
5 | CC(=O)OCC1COC(C2CC=CCC2C)O1 (stereo unspecified) | -1.9% | -8.9% | -8.35% | 4.05% | – | -7.6%
6 | Cc1ccc(SCCSc2ccc(C)cc2)cc1 | 17.7% | 5.8% | 3% | -5.7% | – | 39.5%
7 | CCCCCCCCCCCCCCCCC1=C(C(=O)OC)NC(N)=NC1O (stereo unspecified) | 29% | 0.25% | -20.8% | -10.1% | – | 22.1%
8 | O=C1c2ccccc2C(O)(c2ccc(O)cc2)c2ccccc21 | -3.25% | 0.1% | -0.95% | -0.3% | – | 6.2%
9 | CC(C)CCC(C)(C)COC(=O)c1ccc([N+](=O)[O-])cc1 (tested in a mixture with another compound) | 36.5% | 15.1% | 43.4% | -2.25% | – | 29.3%
10 | O=C1OC(c2ccc(Cl)c3ccccc23)c2ccccc21 (stereo unspecified) | 58.6% | 19.2% | 34.4% | 28.6% | – | 43.3%
11 | CCOC(=O)C(Cc1ccc([N+](=O)[O-])cc1)NC(=O)CC1c2ccccc2-c2ccccc21 (stereo unspecified) | -10.1% | 1.05% | 3.4% | -35% | – | -8.95%
12 | COc1ccc(NC(=O)C2C(=O)N(c3ccc(OC)cc3)C(=O)/C2=N\NC(N)=O)cc1 (stereo unspecified) | -8.9% | -24.9% | -48% | 11.1% | – | -18.2%
13 | COc1ccc2c(c1OC)C(=O)OC2(O)C1=NCCc2cc3c(cc21)OCO3 (stereo unspecified) | 19% | -7.25% | 8.1% | 21.3% | – | 13.2%
14 | CN(C)C(=O)c1cccc(C2CCCCC2)c1O | -10.8% | 1.85% | 14.6% | -81.4% | – | -14.7%
15 | Fc1ccc(C2(c3ccc(F)cc3)CCCO2)cc1 | 4.4% | -22.4% | -6.15% | 25.7% | – | 6.2%
16 | O=C1OC(Cc2ccccc2)=N/C1=C/c1ccccc1 | 9.05% | 0.8% | 1.15% | -9% | – | 4.55%
17 | CCN(CC)C(=O)Sc1ccc(SC(=O)N(CC)CC)cc1 | -5% | 12.6% | -2.05% | -5.65% | -3.3 | -6.4%
18 | c1cc(C2CCCCC2)ccc1C1CCCCC1 | -7.4% | -19.1% | -20.6% | -58.1% | – | -3.9%
19 | N#CCCC1C(=O)CCCC1=O | 0.2% | 9.2% | -0.85% | -13.6% | – | 12.9%
20 | S=C1NC=CC(S)N1 (stereo unspecified) | -3.3% | 5.95% | 6.6% | 10.3% | – | -1.35%
21 | O=C(c1ccccc1)C1Nc2ccc(Cl)cc2C2C=CCC12 (stereo unspecified) | -1.2% | -7.75% | 6.4% | -7.95% | – | 14.8%
22 | CC(C)=CCCC(C)(O)C1CC=C(C)CC1 (stereo unspecified) | 0.5% | -18.8% | -2.6% | 3.05% | – | -7.65%

Row | Structure (SMILES) | growth inhibition [1] | growth inhibition [2] | growth inhibition [3] | growth inhibition [4] | growth inhibition [5] [%] | growth inhibition [6]
23 | O=P(CCC(O)c1ccccc1)(c1ccccc1)c1ccccc1 (stereo unspecified) | -7.45% | 5.65% | -0.65% | 0.5% | – | 9.8%
24 | Cn1c(=O)c2c(nc(CCC(N)=O)n2C)n(C)c1=O | -1.35% | -20.9% | 8.25% | -14.8% | – | 12.7%
25 | CCOC(=O)c1c(C)c(=O)cnc2c(C#N)cnn12 | -4.55% | -6.75% | -6.8% | -33.2% | – | -8.35%
26 | COc1ccc2ccccc2c1C=O | 33.5% | 23% | 40.1% | -16.2% | 5.45 | 47.8%
27 | CCOC(=O)c1ccc(N[C@@H]2c3cc4c(cc3C(c3cc(OC)c(O)c(OC)c3)[C@H]3C(=O)OCC32)OCO4)cc1 (stereo partly specified) | 85.6% (active) | 91.7% (active) | 89.2% (active) | 87.5% (active) | – | 88.8% (active)
28 | Nc1nnc2nc(CC(=O)c3ccccc3)c(CC(=O)c3ccccc3)nn12 | -5.4% | -2.9% | 3% | 32.6% | – | 16.2%
29 | Nc1nc(SCc2ccccc2Cl)cc(C(=O)O)n1 | 31.6% | 34.7% | 47.2% | 4.15% | – | 53%
30 | CCCCOC(=O)CNC(=O)OC/C=C/C#CC#C/C=C/COC(=O)NCC(=O)OCCCC | -20.2% | -35.8% | -24.4% | -17.9% | – | -19.9%
31 | Nc1ccc(C(=O)N/N=C/c2ccc(Cl)cc2Cl)cc1 | 27% | -4.05% | 11.9% | 8% | – | -5.75%
32 | CC1C2CC(CC(=O)N2)C1(C)C (stereo unspecified) | 15.6% | 21.6% | 21.7% | 15.1% | – | 13.6%
33 | O=C(O)c1ccc([N+](=O)[O-])cc1Cl | -11.9% | -10% | -1.55% | 8.15% | – | -7.55%
34 | O=C(NC(=O)c1c(F)cccc1F)Nc1nc2c(Cl)cccc2s1 | 21.4% | 14.7% | 10.1% | -4.9% | – | 17.6%
35 | CCN(CC)N=Nc1ccc(S(N)(=O)=O)cc1 | 8.25% | 12.6% | 16.1% | 38% | – | 14.6%
36 | COC1=C(OC)C(=O)C2=C(OCO2)C1=O | -1.05% | 16.2% | 4.2% | -1.35% | – | -1.1%
37 | CCC(CC)C(=O)NCC(=O)NO | 2.25% | 2.85% | 1% | -36% | – | 9.15%
38 | N#C/C(=C/NC(=S)N=Nc1c(O)[nH]c2ccccc12)C(N)=O | -33.7% | -51.7% | -19.8% | -6.6% | – | -18.9%
39 | COc1cc(/C=N/NC(=O)C(=O)N/N=C/c2cc(OC)c(OC)c(OC)c2)cc(OC)c1OC | -20.4% | -34.1% | -24.7% | 3.9% | – | -21.1%
40 | Nc1cnc2c(c1)c(=O)nc1n2CCS1 | -0.45% | 9.65% | 6.6% | 5.3% | – | -27.1%
41 | COC(=O)C1=C(C)N(NC(=O)c2cccc(Cl)c2)C(C)(O)C12CCOC2=O (stereo unspecified) | 37.6% | -21.6% | 4.15% | 6.65% | – | 38.1%
42 | Cc1c([N+](=O)[O-])cc(C(C)(C)C)c(OC(=S)N(C)C)c1[N+](=O)[O-] | 26.9% | 23.4% | -1.75% | 18% | – | 0.7%
43 | Cc1cccc(C)c1NC(=O)C(Cl)Cl | -2.9% | -0.6% | -3.9% | 5.05% | – | -0.15%
44 | Cc1ccccc1NC(=O)C(C)C | 28.8% | -5.7% | 4.35% | 11.3% | – | 7.2%

From PubChem BioAssay (NCI)
